PKM2 act: activators of human pyruvate kinase M2 | P14618 | purified PKM2, Kinase-Glo ATP luminescence, activation; response scale: 0% is enzyme alone, no compound | Potency, µM (series often up to 57.5 µM), for inactives: at the top dose activation, actives largely listed as activators | actives 0.34% (n = 260,000) | AID 1631; note: potency is the fitted concentration of half-maximal effect; % is set by controls: 0 for no effect and ±100 for the full control effect; nearly all actives have a fitted effect of over 55% in size
Target sequence (P14618 whole entry, looked up): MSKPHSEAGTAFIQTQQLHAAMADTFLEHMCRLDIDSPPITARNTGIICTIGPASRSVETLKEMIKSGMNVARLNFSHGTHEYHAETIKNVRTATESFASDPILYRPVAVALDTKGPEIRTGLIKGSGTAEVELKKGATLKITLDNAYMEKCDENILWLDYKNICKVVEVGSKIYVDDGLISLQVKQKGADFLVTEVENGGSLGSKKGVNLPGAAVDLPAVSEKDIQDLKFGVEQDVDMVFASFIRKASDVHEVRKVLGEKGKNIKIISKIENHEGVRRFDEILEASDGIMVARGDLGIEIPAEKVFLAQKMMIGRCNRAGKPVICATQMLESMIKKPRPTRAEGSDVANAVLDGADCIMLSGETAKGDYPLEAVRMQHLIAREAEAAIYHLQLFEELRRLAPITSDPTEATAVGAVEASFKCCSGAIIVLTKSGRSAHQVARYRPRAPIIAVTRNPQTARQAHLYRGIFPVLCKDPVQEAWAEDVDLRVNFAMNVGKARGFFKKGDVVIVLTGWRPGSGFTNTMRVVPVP
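ATP formation by purified human PK-M2, quantified via coupled luciferase luminescence after 1 h at room temperature with 0.1 mM ADP and 0.5 mM PEP final.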
TrxR1 substrate: rat thioredoxin reductase 1 substrate activity. purified TrxR1 substrate turnover, NADPH consumption readout. Potency, µM (doses to about 114 µM), inactives show at the highest dose activity change, negative = substrate turnover. actives 0.01% (n = 390,000). AID 588456; note: potency is the fitted concentration of half-maximal effect; % is set by controls: 0 for no effect and ±100 for the full control effect; nearly all actives have a fitted effect of over 50% in size
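Rat TrxR1, dispensed at 90 nM, was prereduced with 400 uM NADPH (final) for 5 min at ~22 deg C, then incubated with compound 15 min before 400 uM selenite. A first-read NADPH fluorescence drop versus no-compound background flagged substrates.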
GLS inh: blocks human kidney-isoform glutaminase activity; Potency, µM (series often up to 45.5 µM), without a hit: top-dose activity change, negative = inhibition, hits mostly inhibitors; actives 0.21% (n = 410,000); GLS enzymatic activity, qHTS titration; note: potency is the fitted concentration of half-maximal effect; % is set by controls: 0 for no effect and ±100 for the full control effect
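Two-point fluorescence kinetic (t0, 30 min RT) for hKGA; glutamate detected via glutamate oxidase–HRP–Amplex Red. Substrate: 1 mM L-glutamine solution; buffer 45 mM KH2PO4, pH 8.2.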
mIDH1 inhibitor: blocks human mutant IDH1 R132H enzyme; actives 0.093% (n = 390,000); IDH1-R132H enzyme, NADPH consumption, diaphorase/resazurin fluorescence; Potency, µM (titrated, usually from 76.6 µM), for inactives: top-dose activity change, negative = inhibition, actives largely listed as inhibitors; note: potency is the fitted concentration of half-maximal effect; % is set by controls: 0 for no effect and ±100 for the full control effect; nearly all actives have a fitted effect of over 65% in size
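IDH1-R132H (0.5 ug/mL dispensed) in pH 7.5 Tris buffer was preincubated 30 min with compound, then given a substrate mix of 0.016 mM NADPH and 2 mM alpha-KG for 80 min at room temperature; remaining NADPH was read by diaphorase/resazurin fluorescence.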
rTrxR1 inhibitor: rat TrxR1 inhibition; O89049; recombinant rTrxR1, NADPH fluorescence consumption, selenite substrate; Potency, µM (doses to about 114 µM), without a hit: at the top dose activity change, negative = inhibition, actives largely listed as inhibitors; actives 1% (n = 390,000); AID 588453; note: potency is the fitted concentration of half-maximal effect; % is set by controls: 0 for no effect and ±100 for the full control effect; nearly all actives have a fitted effect of over 65% in size
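Rat TrxR1 (90 nM in the dispensed reagent) was pre-reduced with 400 uM NADPH for 5 min at room temperature, then incubated with compound for 15 min. After 400 uM selenite was added, NADPH fluorescence (Ex 340/Em 450 nm) was followed for 8 min.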
LDHA inh: inhibitors of human lactate dehydrogenase A; purified LDHA, NADH/diaphorase-resazurin fluorescence; hits give low values; activity change, % (values are at about 110 or 230 µM); actives 0.15% (n = 480,000); P00338; in the data active = activity change below about -30%; inconclusive = mostly about -25% to -30%;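 note: plate controls were DMSO wells for no effect and wells without enzyme for full effect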
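LDH5 2 nM; NADH 0.06 mM, pyruvate 0.2 mM; 200 mM Tris pH 7.4, EDTA, Tween-20; 5 min RT. Detection: diaphorase 0.133 mg/mL + resazurin 37 µM, fluorescence ex540/em590 at 0 and 20 min; normalized to enzyme-free and DMSO wells.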
IDH1 autofl: counter-screen for mutant IDH1 inhibitors: fluorescence interference; shares compounds with mIDH1 inhibitor; Resorufin detection reagent fluorescence interference, cell-free; inhibition of signal, % at 51.2 µM; 750 tested, under 10 active; AID 623980;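 note: 0% = wells with normal resorufin and full inhibition = wells lacking resorufin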
IDH1 WT: selectivity of mutant IDH1 inhibitors: human wild-type IDH1; shares compounds with mIDH1 inhibitor; WT IDH1 enzyme, NADPH diaphorase/resazurin fluorescence; Potency, µM (series often up to 115 µM), for inactives: at the top dose activity change, negative = inhibition, actives largely listed as inhibitors; actives 9% (n = 750);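 note: potency is the fitted concentration of half-maximal effect; 0% = full WT IDH1 enzyme control and full inhibition = no enzyme wells; nearly all actives have a fitted effect of over 55% in size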
mIDH1 confirm: mutant IDH1 (human) inhibition, confirmed | shares compounds with mIDH1 inhibitor | IDH1 R132H enzyme, NADPH diaphorase/resazurin fluorescence | Potency, µM (doses to about 76.6 µM), for inactives: at the top dose activity change, negative = inhibition, actives largely listed as inhibitors | actives 83% (n = 750) | AID 624002; note: potency is the fitted concentration of half-maximal effect; nearly all actives have a fitted effect of over 50% in size
Starred values were filed as active, the others as inactive; [ ] = another dose, or the depositor's remark. Hits are enriched below; roughly 1.4% of the tested compounds scored in any of these assays. Unless noted, calls come from the whole dose curve; as a rule, active = well fitted curve in the direction sought with a large enough effect; inconclusive = small, poorly fitted or top-dose-only effect, or another doubt; inactive = no such curve, though single readings can be large; an effect the other way counts as inactive or inconclusive.

CN(CC(=O)Nc1cccc(F)c1)Cc1ncc(-c2ccccc2)o1 was read as LDHA inh 2.3.
Screening COc1cc(N(C(=O)Cc2cccs2)C(C(=O)NC2CCCCC2)c2ccc(C)cc2)ccc1-n1cnnn1 (stereo not given) returned PKM2 act 2.1%, TrxR1 substrate -1.9%, GLS inh 3.8%, mIDH1 inhibitor 23.3µM*, rTrxR1 inhibitor 1.3%, LDHA inh 0.2, IDH1 autofl -5.6, IDH1 WT 0.2% and mIDH1 confirm 7.08µM*.
`COc1ccc(-c2c(C)oc3cc(OCC(=O)OC(C)(C)C)ccc3c2=O)cc1OC` gave LDHA inh 3.8.
For CSc1ccc(-c2nc(CSCC(=O)NCc3cccs3)c(C)o2)cc1 the results were LDHA inh 0.2.
For CS(=O)(=O)c1ccc(C(=O)OCc2nnc(-c3ccccc3)o2)cc1[N+](=O)[O-] the results were PKM2 act inconclusive, TrxR1 substrate 4.5%, GLS inh -14.8%, mIDH1 inhibitor inconclusive, rTrxR1 inhibitor 1µM*, LDHA inh -2.3, IDH1 autofl -3.9, IDH1 WT 9.0% and mIDH1 confirm 25.1µM*.
Screening COc1ccc(N(C(=O)c2snc(C(N)=O)c2N)C(C(=O)NC2CCCC2)c2ccc(F)cc2)c(OC)c1 (stereo not given) returned TrxR1 substrate 16.6%, GLS inh -5.5%, mIDH1 inhibitor inconclusive, rTrxR1 inhibitor -7.1%, LDHA inh -0.5, IDH1 autofl -2.4, IDH1 WT -6.9% and mIDH1 confirm inconclusive.
CCC(=O)C1=C(c2ccc(Cl)cc2)N(C(=O)CC)n2c(C)nnc2S1 was read as TrxR1 substrate -0.8%[57.1 µM], GLS inh 1.8%, mIDH1 inhibitor 44.7µM*, rTrxR1 inhibitor -21.4%[57.1 µM], LDHA inh -12.1, IDH1 autofl -13.2, IDH1 WT 299.4% and mIDH1 confirm 14.1µM*.
Screening COc1ccc(-c2c3c(nc4sc5c(=O)[nH]c(C)nc5c24)CCC3)cc1 returned PKM2 act -3.6%, TrxR1 substrate 15.4%[57.1 µM], GLS inh 5.2%, mIDH1 inhibitor 20.7µM*, rTrxR1 inhibitor 11.4%[57.1 µM], LDHA inh 2.7, IDH1 autofl -5.9, IDH1 WT -3.6% and mIDH1 confirm 7.08µM*.
Screening N#Cc1nc(-c2ccco2)oc1N1CCN(C(=O)c2cccc(Cl)c2)CC1 returned LDHA inh -12.7.
`CC(C)(C)NC(=O)CSc1nc2ccc(Nc3nc(N4CCOCC4)nc(N4CCOCC4)n3)cc2s1` gave PKM2 act 0.7%, TrxR1 substrate -0.1%, GLS inh 0.4%, mIDH1 inhibitor inconclusive, rTrxR1 inhibitor 20.8%, LDHA inh 2.5, IDH1 autofl -1.5, IDH1 WT -5.3% and mIDH1 confirm 20µM*.
Cc1cc(C)cc(N(CCC#N)C(=O)COC(=O)c2csc(NCc3ccccc3)n2)c1 was read as LDHA inh 5.3.
Screening COc1cc2c(-c3cc(F)cc(F)c3)c(-c3ccsc3)oc(=O)c2cc1OC returned TrxR1 substrate 14.3%, GLS inh 1.4%, mIDH1 inhibitor -3.6%, rTrxR1 inhibitor 9.0% and LDHA inh -14.2.
For C=CCn1c(SCC(=O)N2CCN(C(=O)c3ccco3)CC2)nc2sc(CC)cc2c1=O the results were PKM2 act 9.4%, TrxR1 substrate 0.8%, GLS inh 4.1%, mIDH1 inhibitor inconclusive, rTrxR1 inhibitor inconclusive, LDHA inh -7.2, IDH1 autofl -1.4, IDH1 WT 14.4% and mIDH1 confirm 17.8µM*.
`COc1cccc(C2CC(c3ccc(Br)cc3)=NN2C(=O)c2ccncc2)c1OC` (stereo not given) gave PKM2 act -15.8%, TrxR1 substrate -0.5%[57.1 µM], GLS inh -3.2%, mIDH1 inhibitor -19.2%, rTrxR1 inhibitor 4.9%[57.1 µM] and LDHA inh -0.2.
Screening CN(Cc1ccccc1)c1nc2c(c(=O)n(Cc3ccccc3Cl)c(=O)n2C)n1C returned LDHA inh -0.1.
COc1ccc(-c2cc(-c3nnc(COC(=O)c4ccc(O)cc4)o3)c3ccccc3n2)cc1OC was read as PKM2 act 3.0%, TrxR1 substrate 6.2%[57.1 µM], GLS inh 7.9%, mIDH1 inhibitor inconclusive, rTrxR1 inhibitor 5.6%[57.1 µM], LDHA inh -13.4, IDH1 autofl 1.2, IDH1 WT 5.6% and mIDH1 confirm inconclusive.
CC(=O)OCCNc1cc(SC(C)C)c2nonc2c1[N+](=O)[O-] was read as PKM2 act -6.8%, TrxR1 substrate -16.3%[57.1 µM], GLS inh 0.0%, mIDH1 inhibitor 4.4%, rTrxR1 inhibitor 3.8%[57.1 µM] and LDHA inh 14.8.
For CCOc1ccc(C2=C(C(C)=O)Sc3nnc(C)n3N2C(C)=O)cc1 the results were TrxR1 substrate 3.6%, GLS inh 7.1%, mIDH1 inhibitor inconclusive, rTrxR1 inhibitor 0.3% and LDHA inh -10.0.
`CCCCCCCCc1ccc(-c2ccc(C(=O)OC(C)C(=O)OC(C)C)cc2)cc1` (stereo not given) gave LDHA inh 2.6.
